# Test results as given in PubChem BioAssay (EPA / NIEHS).
# Several values for one entry are separate records, joined by “and”; a condition that tells them apart may be missing. Identical values can stand only once. Results filed as inconclusive are left out. Some compounds were tested as several samples or in several runs, with calls that do not always agree. Activity calls are given as the source filed them. The calls were made as follows, unless noted: active = hit-call score of the fitted dose curve at least 0.9, where 1 is the maximum; inactive = score below 0.9.
# How the values were obtained:
# KRT18 (gene 3875) = assay: BSK_BE3C_Keratin818: BioMAP Diversity Plus: BE3C Assay for Keratin 818 Biomarker Activity (AID 2284282); conditions: primary human bronchial epithelial cells
# In short: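 Human primary bronchial epithelial cells in the BE3C system were exposed to test chemical for 24 h, then Keratin 8/18 was quantified by ELISA. Activity was fitted in the positive direction against DMSO as negative control and baseline.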
# [1] = read-out: Matrix Metallopeptidase 9 (MMP9), MMP9 (gene 4318); assay: BSK_BE3C_MMP9: BioMAP Diversity Plus: BE3C Assay for Matrix Metallopeptidase 9 (MMP9) Biomarker Activity (AID 2284283); conditions: primary human bronchial epithelial cells
# In short: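 BE3C, human bronchial epithelial primary cells; 24 h post-dose; MMP-9 by ELISA; positive fit vs DMSO; SRB (0.1%, TCA-fixed, 560 nm) parallel cytotox.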
# [2] = read-out: Plasminogen activator inhibitor-1 (PAI1), SERPINE1 (gene 5054); assay: BSK_CASM3C_PAI1: BioMAP Diversity Plus: CASM3C Assay for Plasminogen activator inhibitor-1 (PAI1) Biomarker Activity (AID 2284284); conditions: primary human coronary artery smooth muscle cells;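 also: PAI-1 protein level measured by ELISA 24 h after dosing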
# [3] = read-out: Monocyte Chemoattractant Protein-1 (MCP1), CCL2 (gene 6347); assay: BSK_hDFCGF_MCP1: BioMAP Diversity Plus: hDFCGF Assay for Monocyte Chemoattractant Protein-1 (MCP1) Biomarker Activity (AID 2284285); conditions: primary human foreskin fibroblasts
# In short: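 Human foreskin fibroblasts (hDFCGF system) were exposed to compound and secreted MCP-1 was measured by ELISA after 24 hours. Activity was fitted relative to DMSO. Cytotoxicity was checked by SRB total-protein staining in parallel cultures.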
# [4] = read-out: Intercellular Adhesion Molecule 1 (ICAM1), ICAM1 (gene 3383); assay: BSK_hDFCGF_ICAM1: BioMAP Diversity Plus: hDFCGF Assay for Intercellular Adhesion Molecule 1 (ICAM1) Biomarker Activity (AID 2284287); conditions: primary human foreskin fibroblasts
# In short: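 Primary human foreskin fibroblasts (hDFCGF system) dosed with chemical; ICAM-1 quantified by ELISA at 24 h relative to DMSO. Parallel SRB total-protein staining to assess overt cytotoxicity.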
# [5] = read-out: TIMP metallopeptidase inhibitor 2 (TIMP2), TIMP2 (gene 7077); assay: BSK_hDFCGF_TIMP2: BioMAP Diversity Plus: hDFCGF Assay for TIMP metallopeptidase inhibitor 2 (TIMP2) Biomarker Activity (AID 2284289); conditions: primary human foreskin fibroblasts
# In short: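 Primary human foreskin fibroblasts in the hDFCGF system, dosed for 24 h; TIMP-2 level measured by ELISA, fitted in the positive direction against DMSO; cytotoxicity checked in parallel by sulforhodamine B total protein staining.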
# [6] = read-out: Thrombomodulin, THBD (gene 7056); assay: BSK_LPS_Thrombomodulin: BioMAP Diversity Plus: LPS Assay for Thrombomodulin Biomarker Activity (AID 2284296); conditions: primary human HUVEC with PBMC
# In short: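 Human umbilical vein endothelial cells co-cultured with PBMC and stimulated with LPS; cell-surface thrombomodulin measured by ELISA 24 hours after compound. Gain or loss versus DMSO; cytotoxicity checked by SRB staining in parallel cultures.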
# [7] = IUF_NPC2c_oligodendrocyte_migration_120hr: Leibniz Research Institute for Environmental Medicine (IUF) 120-hour Neural Progenitor Cell Migration Assay for Oligodendrocyte Migration (NPC2c) (AID 2284297)
# In short: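 Read-out is the mean distance of O4-positive oligodendrocytes from the sphere core edge at 120 h, normalized to radial glia migration and fitted in the gain direction against DMSO. Spheres of primary human neural progenitors differentiated on laminin under continuous compound exposure.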
# [8] = IUF_NPC2a_radial_glia_migration_120hr: Leibniz Research Institute for Environmental Medicine (IUF) 120-hour Neural Progenitor Cell Migration Assay for Radial Glia Migration (NPC2a) (AID 2284298)
# In short: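 Readout: distance in um from sphere core edge to migration-area edge, derived from Hoechst nuclei density with a threshold-defined polynomial boundary. Spheres: hNPC, GW 16-19, 0.3 mm, on PDL/laminin; exposure 5 days; DMSO is baseline.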
# [9] = IUF_NPC2a_radial_glia_migration_72hr: Leibniz Research Institute for Environmental Medicine (IUF) 72-hour Neural Progenitor Cell Migration Assay for Radial Glia Migration (NPC2a) (AID 2284299)
# In short: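 Human fetal cortex (GW 16-19) neural progenitor spheres, 0.3 mm, plated on poly-D-lysine/laminin in N2 differentiation medium with compound from day 0. Radial glia migration distance (um, sphere core edge to migration edge) measured manually in four directions on 72 h brightfield images; well mean used.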
# [10] = IUF_NPC2b_neuronal_migration_120hr: Leibniz Research Institute for Environmental Medicine (IUF) 120-hour Neural Progenitor Cell Migration Assay for Neuron Migration (NPC2b) (AID 2284300)
# In short: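 Read-out is mean distance from sphere edge to each TUBB3-positive neuron at 120 h, expressed relative to radial glia migration distance and to DMSO baseline. Single 0.3 mm human NPC spheres differentiated on laminin under continuous compound exposure.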
# [11] = IUF_NPC3_neuronal_differentiation_120hr: Leibniz Research Institute for Environmental Medicine (IUF) 120-hour Neuronal Differentiation Assay (NPC3) (AID 2284301)
# In short: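 Human fetal (GW 16-19) neural progenitor spheres (0.3 mm) plated on poly-D-lysine/laminin in N2 differentiation medium, exposed 120 h at 37C with half-medium renewal day 3; 7 concentrations. TUBB3+ cells as % of Hoechst nuclei, CNN-identified; DMSO baseline.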
# CD69, CD69 (gene 969) = assay: BSK_LPS_CD69: BioMAP Diversity Plus: LPS Assay for CD69 Biomarker Activity (AID 2284303); conditions: primary human HUVEC with PBMC
# In short: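 Human umbilical vein endothelial cells co-cultured with PBMC under LPS stimulation, chemical exposure 24 h; cell-surface CD69 measured by ELISA and fitted in the positive direction versus DMSO.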
# [12] = IUF_NPC5_oligodendrocyte_differentiation_120hr: Leibniz Research Institute for Environmental Medicine (IUF) 120-hour Oligodendrocyte Differentiation Assay (NPC5) (AID 2284304; active = hit-call score of the fitted dose curve at least 0.9, where 1 is the maximum;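 also: primary human fetal neural progenitor spheres plated to migrate and differentiate; share of O4-positive cells among Hoechst nuclei found by CNN image analysis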)
# In short: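 Oligodendrocyte differentiation was scored after 120 h as the O4-positive share of Hoechst-stained nuclei across the neurosphere migration area, using a trained convolutional neural network on high-content fluorescence images. Human fetal neural progenitor spheres were dosed from day 0, normalised to DMSO.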
# [13] = IUF_NPC4_neurite_area_120hr: Leibniz Research Institute for Environmental Medicine (IUF) 120-hour Neuronal Morphology Assay for Neurite Area (NPC4) (AID 2284305; active = hit-call score of the fitted dose curve at least 0.9, where 1 is the maximum)
# In short: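 Human fetal neural progenitor spheres (0.3 mm) plated on poly-D-lysine/laminin in N2 differentiation medium, exposed 120 h (7 concentrations, DMSO ≤0.1%, half-medium refresh day 3). Fixed, TUBB3 immunostained; mean neurite area per neuron by Omnisphero skeletonization.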
# [14] = IUF_NPC2-5_cytotoxicity_72hr: Cytotoxicity Assessment at 72 hours in the Leibniz Research Institute for Environmental Medicine (IUF) Neural Progenitor Cell Migration and Differentiation Assay for Cytotoxicity (NPC2-5) (AID 2284306; active = hit-call score of the fitted dose curve at least 0.9, where 1 is the maximum;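 also: LDH release into supernatant measured by resorufin fluorescence marking membrane damage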)
# In short: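 Human fetal primary neural progenitor spheres (0.3 mm) plated on poly-D-lysine/laminin in N2 differentiation medium, exposed from day 0 at 37C. LDH-dependent resazurin-to-resorufin fluorescence in supernatant at 72 h; 7 concentrations, DMSO at most 0.1%.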
# [15] = IUF_NPC2-5_cytotoxicity_120hr: Cytotoxicity Assessment at 120 hours in the Leibniz Research Institute for Environmental Medicine (IUF) Neural Progenitor Cell Migration and Differentiation Assay (NPC2-5) (AID 2284307; active = hit-call score of the fitted dose curve at least 0.9, where 1 is the maximum;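 also: LDH released into supernatant as membrane damage marker via resorufin fluorescence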)
# In short: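 Sphere plating starts differentiation and exposure together at day 0. Compound solution is half-replaced on day 3. At 120 h, medium supernatant is taken for an LDH membrane-integrity read based on resazurin reduction to resorufin fluorescence.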
# [16] = IUF_NPC2-5_cell_number_120hr: Cell Number Assessment at 120 hours in the Leibniz Research Institute for Environmental Medicine (IUF) Neural Progenitor Cell Migration and Differentiation Assay (NPC2-5) (AID 2284308);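 also: count of Hoechst-stained nuclei in migration zone around plated human neural progenitor spheres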
# In short: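 hNPC spheres, one per well, PDL/laminin, N2 medium, 37C, 5% CO2. Dosing day 0 → half-medium change with fresh compound day 3 → fix 120 h. Readout: Hoechst+ nuclei count, migration area; 7 concentrations plus solvent control.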
# [17] = IUF_NPC2-5_viability_120hr: Viability Assessment at 120 hours in the Leibniz Research Institute for Environmental Medicine (IUF) Neural Progenitor Cell Migration and Differentiation Assay (NPC2-5) (AID 2284312)
# In short: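 Human fetal neural progenitor spheres (0.3 mm) plated on poly-D-lysine/laminin in N2 differentiation medium, exposed 120 h with half-medium refresh at day 3. Viability by alamar blue resazurin fluorescence; 7 concentrations, DMSO max 0.1%.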
# [18] = CCTE_Mundy_HCI_iCellGluta_NOG_NeuriteLength: CCTE's Neurite Outgrowth Assay in iCellGluta cells for Neurite Length, Mundy Lab (AID 2284318; active = hit-call score of the fitted dose curve at least 0.9, where 1 is the maximum)
# In short: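 Automated high-content imaging of betaIII-tubulin (Alexa Fluor-488) and Hoechst-stained cells gave neurite length, normalized to the DMSO baseline.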
# [19] = IUF_NPC1_cytotoxicity_72hr: Cytotoxicity Assessment at 72 hours in the Leibniz Research Institute for Environmental Medicine (IUF) Neural Progenitor Cell Proliferation Assay (NPC1) (AID 2284332; active = hit-call score of the fitted dose curve at least 0.9, where 1 is the maximum;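 also: rising LDH signal means more cytotoxicity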)
# In short: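 Single human fetal cortex neural progenitor spheres (GW 16-19, 0.25-0.35 mm) in EGF/FGF proliferation medium were exposed to compound for 72 h at 37C without renewal. Medium LDH release was read as resorufin fluorescence and fitted as gain-of-signal.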
# [20] = CCTE_Mundy_HCI_iCellGluta_NOG_NeuriteCount: CCTE's Neurite Outgrowth Assay in iCellGluta cells for Neurite Count, Mundy Lab (AID 2284342; active = hit-call score of the fitted dose curve at least 0.9, where 1 is the maximum;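 also: chemical exposure about 48 hours starting 2 hours after plating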)
smiles,measurement,setting,value
[Cd+2].[Cl-].[Cl-],outcome,KRT18 (gene 3875),inactive
same,AC50,[1],32 µM (active) and 27.7 µM (active)
same,AC50,[2],10.9 µM (active) and 13.8 µM (active)
same,AC50,[3],4.82 µM (active) and 1.76 µM (active)
same,AC50,[4],9.72 µM (active) and 13.9 µM (active)
same,AC50,[5],3.97 µM (active) and 2.93 µM (active)
same,outcome,[6],inactive
same,AC50,[7],15.1 µM (active)
same,AC50,[8],8.38 µM (active)
same,AC50,[9],8.95 µM (active)
same,AC50,[10],17.7 µM (active)
same,AC50,[11],0.00342 µM (active)
same,AC50,"CD69, CD69 (gene 969)",7.19 µM (active)
same,outcome,"CD69, CD69 (gene 969)",inactive
same,AC50,[12],17.5 µM (active)
same,AC50,[13],15.6 µM (active)
same,AC50,[14],13.5 µM (active)
same,AC50,[15],11.2 µM (active)
same,AC50,[16],4.7 µM (active)
same,AC50,[17],6.4 µM (active)
same,AC50,[18],10.8 µM (active)
same,outcome,[19],inactive
same,AC50,[20],11.4 µM (active)
